Data reported in PubChem BioAssay.
Active and inactive are the calls of the source.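 The calls were made as follows, unless noted: active = inhibition above the screen-wide mean plus 3 SD, about 51%; inactive = the rest.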

Experiments:
[1] = inhibitors of CD8+ T cell-vesicle binding, pilot screen, LFA-1/ICAM-1 modulator project, MLPCN validation set, flow cytometry (AID 2523;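 active = response below a set limit, under 55% cells CD8-positive and vesicle-bound, and CD8 cells' 90th-percentile brightness under 279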;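 as to vesicle binding response: mean PE anti-B7-1 fluorescence of CD8+ cells relative to row control; 100% = QL9-loaded vesicles with DMSO vehicle in the same plate row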); settings: 2C mouse CD8+ T cells, at 7 µM, stronger effect = lower value; double positive events: measured here: CD8+/vesicle+ event percentage
[2] = target: Integrin beta-1 (Homo sapiens) + Integrin alpha-4 (Homo sapiens) (UniProt P13612+P05556); experiment: inhibition of HUTS-21 binding to VLA-4, pilot screen, VLA-4 allosteric modulator project, U937 cells, HUTS-21 mAb, flow cytometry, validation set (AID 2674;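 active = inhibition above 50%, about 3 SD of the validation set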;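 also: antibody binding induced by the VLA-4 ligand LDV present at three times its Kd; 0% = LDV ligand with antibody and no compound and 100% = antibody without LDV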); settings: HUTS-21 LIBS mAb binding, at 6.7 µM, stronger effect = higher value, binding induced by LDV ligand
Chain of Integrin beta-1 (Homo sapiens) + Integrin alpha-4 (Homo sapiens) (P05556 whole entry, looked up): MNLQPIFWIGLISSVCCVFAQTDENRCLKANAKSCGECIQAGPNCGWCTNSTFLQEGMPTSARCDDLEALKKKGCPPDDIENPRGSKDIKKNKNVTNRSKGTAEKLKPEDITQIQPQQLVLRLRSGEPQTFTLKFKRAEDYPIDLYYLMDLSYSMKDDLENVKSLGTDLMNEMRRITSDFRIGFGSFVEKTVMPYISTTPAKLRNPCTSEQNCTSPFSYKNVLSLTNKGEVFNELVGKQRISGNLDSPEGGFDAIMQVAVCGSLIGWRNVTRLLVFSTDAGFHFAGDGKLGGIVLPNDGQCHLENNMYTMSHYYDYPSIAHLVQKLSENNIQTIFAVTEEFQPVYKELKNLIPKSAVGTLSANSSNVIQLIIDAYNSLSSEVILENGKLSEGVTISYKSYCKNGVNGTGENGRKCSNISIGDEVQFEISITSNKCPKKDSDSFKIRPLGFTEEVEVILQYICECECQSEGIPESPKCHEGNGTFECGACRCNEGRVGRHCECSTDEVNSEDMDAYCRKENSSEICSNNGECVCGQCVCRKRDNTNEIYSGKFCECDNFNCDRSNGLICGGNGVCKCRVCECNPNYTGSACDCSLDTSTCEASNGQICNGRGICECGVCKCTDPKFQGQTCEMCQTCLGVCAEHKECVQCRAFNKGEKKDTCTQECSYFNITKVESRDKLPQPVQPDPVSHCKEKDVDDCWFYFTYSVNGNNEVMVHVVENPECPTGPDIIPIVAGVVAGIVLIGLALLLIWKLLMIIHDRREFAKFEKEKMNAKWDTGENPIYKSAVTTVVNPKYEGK
Chain of Integrin beta-1 (Homo sapiens) + Integrin alpha-4 (Homo sapiens) (P13612 whole entry, looked up): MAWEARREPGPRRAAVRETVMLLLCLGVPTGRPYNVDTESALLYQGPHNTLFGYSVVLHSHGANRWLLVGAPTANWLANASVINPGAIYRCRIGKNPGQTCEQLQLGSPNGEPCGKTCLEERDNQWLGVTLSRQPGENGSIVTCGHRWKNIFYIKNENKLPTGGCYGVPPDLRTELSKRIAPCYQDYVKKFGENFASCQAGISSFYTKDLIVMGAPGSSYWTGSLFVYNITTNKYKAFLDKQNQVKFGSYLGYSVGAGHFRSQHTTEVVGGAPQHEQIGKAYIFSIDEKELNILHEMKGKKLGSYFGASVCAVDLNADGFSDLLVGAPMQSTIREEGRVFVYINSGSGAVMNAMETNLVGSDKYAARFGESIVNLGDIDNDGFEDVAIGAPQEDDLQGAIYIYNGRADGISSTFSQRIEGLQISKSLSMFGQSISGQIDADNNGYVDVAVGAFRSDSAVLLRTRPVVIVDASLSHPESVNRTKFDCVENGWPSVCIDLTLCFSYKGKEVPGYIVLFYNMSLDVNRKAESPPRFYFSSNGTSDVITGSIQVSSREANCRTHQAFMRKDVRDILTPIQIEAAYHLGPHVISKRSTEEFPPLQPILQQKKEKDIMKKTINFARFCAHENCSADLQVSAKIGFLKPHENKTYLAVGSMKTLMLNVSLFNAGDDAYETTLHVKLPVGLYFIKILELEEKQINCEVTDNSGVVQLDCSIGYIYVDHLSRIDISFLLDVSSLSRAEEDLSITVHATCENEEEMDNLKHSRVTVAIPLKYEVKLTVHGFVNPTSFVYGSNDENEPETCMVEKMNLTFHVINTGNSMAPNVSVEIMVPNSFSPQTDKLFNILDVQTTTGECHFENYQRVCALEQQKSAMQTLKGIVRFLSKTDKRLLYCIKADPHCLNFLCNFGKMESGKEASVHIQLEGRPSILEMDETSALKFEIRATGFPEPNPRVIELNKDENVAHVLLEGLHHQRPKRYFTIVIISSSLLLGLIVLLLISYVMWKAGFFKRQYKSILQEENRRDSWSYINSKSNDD

[3] = superoxide lowering in aged yeast cells, pilot screen, validation compound set (AID 2706;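 active = superoxide response below 65% of plate, a cut near 3 SD across the whole screen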;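 also: yeast exposed to compound for one week at 30 degrees C before staining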;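 as to superoxide response (% of plate): 100% = mean of all compound wells on the same plate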); settings: S. cerevisiae aging, superoxide DHE fluorescence; at 10 µM, stronger effect = lower value
[4] = target: Beta-adrenergic receptor kinase 1 (Homo sapiens) (UniProt P25098); experiment: GRK2 binders displacing RNA aptamer, biochemical, validation, human GRK2, bead flow cytometry (AID 488806;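 active = aptamer binding inhibition above 30%, about 3 SD of noise from non-fluorescent compounds; inactive = inhibition at or below 30%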); settings: bead-bound GRK2, FAM-aptamer displacement, at 10 µM, stronger effect = higher value
Chain of Beta-adrenergic receptor kinase 1 (Homo sapiens) (P25098 whole entry, looked up): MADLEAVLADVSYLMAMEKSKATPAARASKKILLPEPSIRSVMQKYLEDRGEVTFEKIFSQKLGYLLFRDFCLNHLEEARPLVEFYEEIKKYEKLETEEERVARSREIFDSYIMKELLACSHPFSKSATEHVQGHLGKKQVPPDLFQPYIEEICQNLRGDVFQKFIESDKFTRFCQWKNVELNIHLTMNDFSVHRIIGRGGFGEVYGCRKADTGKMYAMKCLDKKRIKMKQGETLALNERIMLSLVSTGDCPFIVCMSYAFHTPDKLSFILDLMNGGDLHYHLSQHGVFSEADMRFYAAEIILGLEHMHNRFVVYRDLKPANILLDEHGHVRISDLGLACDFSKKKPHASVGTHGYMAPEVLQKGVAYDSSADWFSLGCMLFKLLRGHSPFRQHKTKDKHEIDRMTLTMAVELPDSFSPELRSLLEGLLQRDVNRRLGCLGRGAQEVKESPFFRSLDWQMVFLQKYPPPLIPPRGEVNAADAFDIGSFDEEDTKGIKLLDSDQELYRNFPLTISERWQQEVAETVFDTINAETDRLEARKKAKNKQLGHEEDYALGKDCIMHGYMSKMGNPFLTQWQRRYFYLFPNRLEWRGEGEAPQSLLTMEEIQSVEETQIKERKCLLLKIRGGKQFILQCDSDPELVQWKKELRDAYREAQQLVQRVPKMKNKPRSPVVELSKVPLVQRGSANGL

[5] = target: Beta-2 adrenergic receptor (Homo sapiens) (UniProt P07550); experiment: beta2AR agonists driving receptor internalization, pilot screen, cell-based, FAP fluorogen, flow cytometry, validation set (AID 504459;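 active = percent response above 42, roughly 3 SD of non-fluorescent test compounds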;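 also: agonist-driven loss of surface beta2AR via internalization measured by FAP dye flow cytometry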); settings: Am2.2-beta2AR cells, FAP surface receptor flow cytometry; at 10 µM; stronger effect = higher value
Chain of Beta-2 adrenergic receptor (Homo sapiens) (P07550 whole entry, looked up): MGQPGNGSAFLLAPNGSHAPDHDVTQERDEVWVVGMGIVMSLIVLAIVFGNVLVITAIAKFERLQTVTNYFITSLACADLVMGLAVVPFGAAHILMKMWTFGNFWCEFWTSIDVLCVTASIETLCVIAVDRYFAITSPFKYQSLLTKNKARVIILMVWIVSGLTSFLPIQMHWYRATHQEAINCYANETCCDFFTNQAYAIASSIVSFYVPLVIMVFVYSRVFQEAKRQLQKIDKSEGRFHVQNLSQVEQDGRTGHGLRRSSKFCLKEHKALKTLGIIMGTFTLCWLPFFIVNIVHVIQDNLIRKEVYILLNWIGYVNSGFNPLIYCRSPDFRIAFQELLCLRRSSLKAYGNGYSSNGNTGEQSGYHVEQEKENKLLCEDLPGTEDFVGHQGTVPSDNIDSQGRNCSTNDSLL

[6] = target: AP-2 complex subunit beta (Homo sapiens) (UniProt P63010); experiment: inhibitors of arrestin peptide binding to AP2, pilot screen, biochemical, validation set, GST-AP2 beads, flow cytometry (AID 504541;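 active = inhibition above 54%, about 3 SD of non-fluorescent compounds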;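 also: AP2 carries R879A mutation and is captured from E. coli lysate; bead-bound FITC arrestin peptide fluorescence measuring arrestin peptide binding to AP2; 0% = DMSO wells and 100% = excess unlabeled arrestin peptide control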); settings: FITC arrestin peptide, at 10 µM, stronger effect = higher value, AP2 beta2 appendage fragment, R879A mutant
Chain of AP-2 complex subunit beta (Homo sapiens) (P63010 whole entry, looked up, the tested form may be a part, one chain of several): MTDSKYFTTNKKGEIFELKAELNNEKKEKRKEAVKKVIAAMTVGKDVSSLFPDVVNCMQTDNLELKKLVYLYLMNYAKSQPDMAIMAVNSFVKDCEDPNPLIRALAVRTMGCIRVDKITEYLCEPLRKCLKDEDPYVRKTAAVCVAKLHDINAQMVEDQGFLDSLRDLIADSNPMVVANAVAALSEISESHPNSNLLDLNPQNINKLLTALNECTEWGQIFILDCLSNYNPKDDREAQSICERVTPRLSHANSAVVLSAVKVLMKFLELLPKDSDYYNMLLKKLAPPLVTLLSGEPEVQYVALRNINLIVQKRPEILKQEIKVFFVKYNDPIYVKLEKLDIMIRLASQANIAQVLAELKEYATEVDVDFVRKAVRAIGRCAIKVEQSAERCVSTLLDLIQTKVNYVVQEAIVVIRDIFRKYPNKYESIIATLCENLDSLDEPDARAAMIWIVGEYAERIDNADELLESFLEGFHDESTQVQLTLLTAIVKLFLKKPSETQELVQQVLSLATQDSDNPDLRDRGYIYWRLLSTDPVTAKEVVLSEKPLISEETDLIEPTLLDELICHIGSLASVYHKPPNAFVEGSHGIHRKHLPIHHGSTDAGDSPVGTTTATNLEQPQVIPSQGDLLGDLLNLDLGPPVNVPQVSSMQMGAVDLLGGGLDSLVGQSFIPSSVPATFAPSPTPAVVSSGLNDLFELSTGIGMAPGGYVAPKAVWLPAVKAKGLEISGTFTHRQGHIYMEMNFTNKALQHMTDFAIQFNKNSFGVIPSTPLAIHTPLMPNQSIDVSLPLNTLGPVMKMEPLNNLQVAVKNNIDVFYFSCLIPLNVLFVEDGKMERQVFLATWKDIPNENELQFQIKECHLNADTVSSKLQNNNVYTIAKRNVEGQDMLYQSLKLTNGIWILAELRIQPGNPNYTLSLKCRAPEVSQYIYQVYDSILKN

[7] = yeast V-ATPase proton transport modulators, S. cerevisiae, pHLuorin, HTS validation (AID 504600; in the data active = response above about 15%;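 also: plate controls were DMSO for no effect and reference compound for full effect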); settings: S. cerevisiae pHLuorin cytosolic pH, at 10 µM, stronger effect = higher value
[8] = system: anti-desmoglein-3 scFv antibody binding to human DSG3; experiment: inhibitors of anti-DSG3 scFv binding to DSG3, pilot screen, biochemical, validation compound set, bead-based, flow cytometry (AID 588368;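 active = binding below the plate cutoff, the plate median minus 3 SD, with a reading above zero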;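 also: signal is the median channel fluorescence of bead-bound GFP antibody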); settings: Protein G beads, DSG3-Fc, scFv-GFP binding, at 10 µM, stronger effect = lower value
[9] = inhibitors of fungal efflux pumps CDR1, CDR2, MDR1, pilot screen, validation compound set, multiplex, phenotypic (AID 588506;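 active = efflux inhibition above 0.42, the validation set average plus 4 SD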;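 also: Nile Red retained in cells so higher fluorescence means more efflux inhibition; 0 = negative control wells and 1 = enniatin B 25 µM full block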); settings: S. cerevisiae pump-expressing triplex, Nile Red efflux flow cytometry; at 10 µM; stronger effect = higher value; the pumps come from Candida albicans
[10] = target: ATP-binding cassette sub-family B member 6 (Homo sapiens) (UniProt Q9NP58); experiment: ABCB6 transporter inhibitors, pilot screen, K562-ABCB6 cells, flow cytometry, validation set (AID 588550); settings: K562-ABCB6 porphyrin accumulation, 1 h, at 10 µM, stronger effect = higher value;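 also: 0% = DMSO wells and 100% = benzethonium chloride 70 µM positive control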
Chain of ATP-binding cassette sub-family B member 6 (Homo sapiens) (Q9NP58 whole entry, looked up): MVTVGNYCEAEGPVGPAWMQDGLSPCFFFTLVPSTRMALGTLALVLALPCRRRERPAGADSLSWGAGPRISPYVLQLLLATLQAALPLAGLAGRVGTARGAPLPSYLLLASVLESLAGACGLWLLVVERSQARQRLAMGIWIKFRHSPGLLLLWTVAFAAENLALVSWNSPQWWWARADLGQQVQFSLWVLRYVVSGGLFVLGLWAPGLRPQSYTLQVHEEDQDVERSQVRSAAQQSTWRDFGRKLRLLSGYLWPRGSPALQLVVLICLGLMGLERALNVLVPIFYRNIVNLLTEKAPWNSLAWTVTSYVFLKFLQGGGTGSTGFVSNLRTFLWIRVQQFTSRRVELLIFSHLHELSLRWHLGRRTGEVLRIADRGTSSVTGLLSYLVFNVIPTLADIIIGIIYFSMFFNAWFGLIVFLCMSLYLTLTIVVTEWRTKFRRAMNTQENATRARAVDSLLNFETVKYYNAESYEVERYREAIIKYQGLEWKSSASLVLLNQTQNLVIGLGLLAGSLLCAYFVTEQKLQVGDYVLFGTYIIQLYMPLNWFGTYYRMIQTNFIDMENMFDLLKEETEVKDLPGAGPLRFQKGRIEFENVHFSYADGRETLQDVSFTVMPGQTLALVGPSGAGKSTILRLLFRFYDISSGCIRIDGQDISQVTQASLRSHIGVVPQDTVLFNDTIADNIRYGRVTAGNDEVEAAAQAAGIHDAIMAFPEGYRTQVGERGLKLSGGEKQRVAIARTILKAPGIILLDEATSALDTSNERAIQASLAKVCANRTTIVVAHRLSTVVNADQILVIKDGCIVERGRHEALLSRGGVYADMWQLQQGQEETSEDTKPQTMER

[11] = promoters of myeloid differentiation in arrested cells, primary screen, cell-based, GFP/MAC1 double positive, flow cytometry, validation set (AID 588685;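 active = differentiation response of at least 50%, scaled between solvent and reference control, from cells with both markers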;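 also: compound exposure lasts four days before antibody staining and flow analysis; 0% = DMSO wells and 100% = 5 µM fulvestrant positive control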); settings: ER-HoxA9 marrow cells, stronger effect = higher value, normalized: vehicle 0, fulvestrant 100

Structure (SMILES) | double positive events [1] [%] | vesicle binding response [1] | inhibition [2] | superoxide response (% of plate) [3] | aptamer binding inhibition [4] | response [5] | inhibition [6] | response [7] | binding (% of control) [8] | efflux inhibition (fraction of control) [9] | inhibition [10] | differentiation response [11] | outcome [3]
Cc1ccc(C(=O)N2CC3(C(C)C)CN(C(=O)c4ccc(C)cc4)CC(C(C)C)(C2)C3=O)cc1 | 59.7 | 224% (inactive) | -30.5% (inactive) | 97.1% (inactive) | 3% (inactive) | 24.4% (inactive) | 14.1% (inactive) | -0.93% (inactive) | 99.1% (inactive) | 0.76 (active) | 5% (inactive) | 7.2% (inactive) | –
OC(CCCN1CCCCC1)(c1ccccc1)c1ccccc1 | 62.8 | 250% (inactive) | 19.1% (inactive) | 104% (inactive) | -3% (inactive) | -0.72% (inactive) | -8.31% (inactive) | 2.56% (inactive) | 108% (inactive) | 0.34 (inactive) | 4% (inactive) | -2.46% (inactive) | –
CC(C)CC(=O)N(Cc1ccc(F)cc1)C1CCS(=O)(=O)C1 (configuration not stated) | 61.8 | 204% (inactive) | 0.25% (inactive) | 114% (inactive) | 2% (inactive) | 22.9% (inactive) | 1.93% (inactive) | 3.28% (inactive) | 102% (inactive) | 0.91 (active) | 19% (inactive) | -8.96% (inactive) | –
CCCCC[C@H](O)/C=C/[C@@H]1[C@@H](C/C=C\CCCC(=O)O)[C@H]2CO[C@@H]1C2 | 59 | 192% (inactive) | -8.78% (inactive) | 110% (inactive) | -1% (inactive) | -18.1% (inactive) | 1.57% (inactive) | -0.38% (inactive) | 101% (inactive) | 0.08 (inactive) | -1% (inactive) | -10.9% (inactive) | –
O=C(Nc1cccc(-c2nc3ncccc3o2)c1)c1ccccc1 | 56.1 | 159% (inactive) | 2.3% (inactive) | 106% (inactive) | 1% (inactive) | 17.2% (inactive) | -1.86% (inactive) | 7.44% (inactive) | 102% (inactive) | -0.06 (inactive) | 0% (inactive) | -16.8% (inactive) | –
CN1CCN(C2=Nc3cc(Cl)ccc3Nc3ccccc32)CC1 | 61.7 | 222% (inactive) | 31.2% (inactive) | 84.7% (inactive) | -4% (inactive) | -25% (inactive) | 9.21% (inactive) | 6.59% (inactive) | 102% (inactive) | 0.04 (inactive) | -2% (inactive) | -5.97% (inactive) | –
CCOc1ccc(CC2c3cc(OCC)c(OCC)cc3CCN2C(=O)CN2CCN(C)CC2)cc1OCC (configuration not stated) | 61.7 | 160% (inactive) | -11.3% (inactive) | 82.4% (inactive) | 0% (inactive) | -8.24% (inactive) | 5.19% (inactive) | -5.23% (inactive) | 108% (inactive) | -0.04 (inactive) | 4% (inactive) | -3.02% (inactive) | –
COc1cc(NC(=O)N[C@@H](Cc2ccccc2)C(=O)O)cc(OC)c1 | 62.8 | 221% (inactive) | 9.1% (inactive) | 106% (inactive) | 3% (inactive) | -10.8% (inactive) | -3.53% (inactive) | 22.2% (active) | 105% (inactive) | -0.09 (inactive) | 2% (inactive) | 0.92% (inactive) | –
Nc1ccc2[nH]ncc2c1 | 62.1 | 174% (inactive) | -8.62% (inactive) | 110% (inactive) | 12% (inactive) | 20.4% (inactive) | 11.5% (inactive) | 1.54% (inactive) | 104% (inactive) | 0.73 (active) | -7% (inactive) | 87.2% (active) | –
COc1ccc(CCNC(=O)c2c(O)c3c([nH]c2=O)CCCC3)cc1 | 62.2 | 180% (inactive) | 3.14% (inactive) | 124% (inactive) | -6% (inactive) | -28.9% (inactive) | -16.3% (inactive) | 9.51% (inactive) | 30.9% (active) | 0 (inactive) | 1% (inactive) | -0.06% (inactive) | –
COC(=O)c1cc(C(=O)NCCC(C)C)cc([N+](=O)[O-])c1 | 57.8 | 229% (inactive) | 2.3% (inactive) | 112% (inactive) | 4% (inactive) | 7.63% (inactive) | -12% (inactive) | 2.1% (inactive) | 94.5% (inactive) | -0.13 (inactive) | 3% (inactive) | -15.2% (inactive) | –
Cc1nnc(SCC(=O)N2CCCC(C(=O)c3ccc(Cl)cc3)C2)o1 (configuration not stated) | 71.9 | 299% (inactive) | 2.3% (inactive) | 95.6% (inactive) | 1% (inactive) | -7.42% (inactive) | -3.16% (inactive) | 2.16% (inactive) | 105% (inactive) | 0.3 (inactive) | 3% (inactive) | -13.6% (inactive) | –
O=C(NCCc1cccc(F)c1)[C@@H]1CSC2c3ccccc3C(=O)N21 (some centres not stated) | 63.2 | 251% (inactive) | 5.03% (inactive) | 97.1% (inactive) | 5% (inactive) | 1.99% (inactive) | -1.7% (inactive) | 0.26% (inactive) | 101% (inactive) | 0.12 (inactive) | 7% (inactive) | 2.4% (inactive) | –
COc1cc2c(cc1O)CC[C@@H]1[C@@H]2CC[C@]2(C)[C@@H](O)CC[C@@H]12 | 58.8 | 139% (inactive) | 44.9% (inactive) | 112% (inactive) | -7% (inactive) | -10.9% (inactive) | -5.34% (inactive) | -4.33% (inactive) | 106% (inactive) | 0.04 (inactive) | -1% (inactive) | -9.91% (inactive) | –
O=C(Nc1ccccc1)OCC1CCCN2CCCCC12 (configuration not stated) | 80 | 511% (inactive) | -0.27% (inactive) | 93.9% (inactive) | -2% (inactive) | -23.8% (inactive) | -10.6% (inactive) | 1.1% (inactive) | 112% (inactive) | -0.04 (inactive) | 16% (inactive) | 63% (active) | –
COc1ccc(-c2cc(=O)oc3c(C)c(O)c(CN(C)C)cc23)cc1 | 66 | 183% (inactive) | 9.63% (inactive) | 96.8% (inactive) | 1% (inactive) | -14.6% (inactive) | 2.69% (inactive) | 5.58% (inactive) | 98.3% (inactive) | 0.42 (inactive) | 0% (inactive) | 2.74% (inactive) | –
O=C(Nc1ccccc1)c1ccccc1CCc1ccccc1 | 61.3 | 167% (inactive) | 6.95% (inactive) | 90.9% (inactive) | 5% (inactive) | 46.6% (active) | 9.22% (inactive) | -1.57% (inactive) | 95.3% (inactive) | -0.12 (inactive) | 0% (inactive) | -0.18% (inactive) | –
CCC(=O)Oc1ccc(/C(CC)=C(\CC)c2ccc(OC(=O)CC)cc2)cc1 | 67.2 | 174% (inactive) | 19.1% (inactive) | 94.7% (inactive) | 3% (inactive) | -5.73% (inactive) | -4.91% (inactive) | 2.77% (inactive) | 84.1% (inactive) | -0.02 (inactive) | 11% (inactive) | -4.09% (inactive) | –
CCOC(=O)c1cc2cc3ccccc3cc2[nH]1 | 70.4 | 334% (inactive) | -1.79% (inactive) | 81.1% (inactive) | 1% (inactive) | 15.9% (inactive) | -6.18% (inactive) | -1.49% (inactive) | 99.1% (inactive) | -0.1 (inactive) | 6% (inactive) | 7.2% (inactive) | –
CC(=O)CCc1oc2ccccc2c1-c1ccccc1 | 62.1 | 172% (inactive) | 0.59% (inactive) | – | -3% (inactive) | -37.7% (inactive) | -8% (inactive) | -1.06% (inactive) | 108% (inactive) | 0.12 (inactive) | 7% (inactive) | -1.05% (inactive) | inactive
CC(=O)O[C@H]1CC[C@H]2[C@@H]3CCc4cc(O)ccc4[C@H]3CC[C@]12C | 58.2 | 234% (inactive) | 15.9% (inactive) | 80.4% (inactive) | 1% (inactive) | -33% (inactive) | 6.38% (inactive) | 2.35% (inactive) | 101% (inactive) | 0.21 (inactive) | 5% (inactive) | -1.05% (inactive) | –
Cc1cccc(C2=N/C(=C\c3cccnc3)C(=O)O2)c1 | 63.6 | 179% (inactive) | 5.03% (inactive) | 98.1% (inactive) | 2% (inactive) | 13.3% (inactive) | -1.05% (inactive) | -1.71% (inactive) | 104% (inactive) | 0.12 (inactive) | 3% (inactive) | 103% (active) | –
CN1CCc2cccc3c2[C@@H]1Cc1ccc(O)c(O)c1-3 | 61 | 194% (inactive) | -38.6% (inactive) | 93.1% (inactive) | 11% (inactive) | 26.8% (inactive) | 6.55% (inactive) | -9.4% (inactive) | 100% (inactive) | -0.09 (inactive) | -20% (inactive) | 5.85% (inactive) | –
CCN1C(=O)C(CC(=O)Nc2ccc(F)cc2)N(Cc2ccc3c(c2)OCO3)C1=S (configuration not stated) | 56.3 | 124% (inactive) | 7.76% (inactive) | 101% (inactive) | 0% (inactive) | 22.9% (inactive) | -7.91% (inactive) | 0.48% (inactive) | 107% (inactive) | 0.44 (active) | 4% (inactive) | 58.4% (active) | –
COc1ccccc1C1(CC(=O)N2CCCCC2)CCOC(C(C)C)C1 (configuration not stated) | 60.3 | 205% (inactive) | 6.4% (inactive) | 97.5% (inactive) | 0% (inactive) | 8.83% (inactive) | -7.8% (inactive) | 2.05% (inactive) | 105% (inactive) | 0.33 (inactive) | 6% (inactive) | 23.2% (inactive) | –
C[C@H](NC(=O)OC(C)(C)C)C(=O)NCC1CCC(C(=O)O)CC1 (some centres not stated) | 58 | 166% (inactive) | 5.03% (inactive) | 95.3% (inactive) | 6% (inactive) | -13.5% (inactive) | -1.54% (inactive) | 1.21% (inactive) | 99.5% (inactive) | -0.06 (inactive) | 6% (inactive) | 0.8% (inactive) | –
